In the library only some 12% were active in any assay of this set; here they are far more common.
G9a inh: G9a (human) methyltransferase inhibition. Q96KQ7. G9a H3K9 monomethylation, AlphaScreen, 2 h. Potency, µM (doses to about 102 µM), usual class: inhibitors. 350,000 tested, 8.8% active. AID 504332; note: nearly all actives have a fitted effect of over 75% in size
Target sequence (Q96KQ7 913-1193 limits assumed): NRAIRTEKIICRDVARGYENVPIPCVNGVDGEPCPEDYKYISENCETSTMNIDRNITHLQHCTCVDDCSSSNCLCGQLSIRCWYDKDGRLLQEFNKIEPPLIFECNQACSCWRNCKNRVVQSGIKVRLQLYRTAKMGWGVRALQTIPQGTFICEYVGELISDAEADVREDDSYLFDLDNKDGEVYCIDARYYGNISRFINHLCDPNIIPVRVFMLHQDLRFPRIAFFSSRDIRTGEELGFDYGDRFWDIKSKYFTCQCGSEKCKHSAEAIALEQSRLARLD
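Quantitative HTS format: methyltransferase activity on a biotin-tagged H3K9 peptide is measured by AlphaScreen, using a rabbit anti-monomethyl-H3K9 antibody with streptavidin donor and anti-IgG acceptor beads. Final levels are 20 nM enzyme, 500 nM peptide, 20 uM SAM; 2 h RT.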
Sfp inh: blocks B. subtilis Sfp PPTase activity. 310,000 tested, 3.5% active. Biochemical Sfp PPTase activity, qHTS. Q9F4F7. Potency, µM, usual class: inhibitors;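 note: the enzyme is Sfp with the accession as filed and its product quenches rhodamine fluorescence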
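Fluorescence-quenching assay with 15 nM Sfp, 5 uM rhodamine-CoA and 12.5 uM BHQ-2-labelled ybbR peptide in pH 7.6 Hepes/MgCl2 buffer. Enzyme was pre-incubated with compound for 15 min at room temperature. Rate was taken from the 30-min fluorescence change (525/598 nm).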
BAZ2B block: BAZ2B (human) inhibition | Q9UIF8 | AlphaScreen BAZ2B-H3K14Ac peptide displacement | Potency, µM (titrated, usually from 114 µM), hits mostly inhibitors | 360,000 tested, 4.4% active; note: nearly all actives have a fitted effect of over 60% in size
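In this displacement format the biotinylated H3(5-23) peptide acetylated at Lys14 serves as ligand at 50 nM, with BAZ2B at 50 nM in PBS pH 7.4 containing 0.01% Tween-20. Donor and acceptor beads are 10 ug/mL final.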
JMJD2A Tudor inh: JMJD2A Tudor domain (human) inhibition | O75164 | AlphaScreen JMJD2A-Tudor / H3K4me3 peptide binding | Potency, µM (highest dose often 114 µM), hits mostly inhibitors | 390,000 tested, 4.4% active; note: nearly all actives have a fitted effect of over 50% in size
HP1b chromo inh: blocks HP1-beta chromodomain binding to methylated histone tails | P83916 | AlphaScreen HP1-beta / biotin-H3K9me3 peptide binding | Potency, µM (series often up to 114 µM), actives largely listed as inhibitors | 390,000 tested, 0.56% active | AID 540317; note: nearly all actives have a fitted effect of over 70% in size
Target sequence (P83916 whole entry, looked up): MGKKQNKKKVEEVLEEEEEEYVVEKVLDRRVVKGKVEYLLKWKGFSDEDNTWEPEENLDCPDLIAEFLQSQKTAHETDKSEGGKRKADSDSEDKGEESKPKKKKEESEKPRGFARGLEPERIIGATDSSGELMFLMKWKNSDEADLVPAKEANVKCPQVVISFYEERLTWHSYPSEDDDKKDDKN
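Compound inhibition of the preformed complex between 50 nM HP1-beta and 50 nM biotinylated H3K9me3 peptide was read by AlphaScreen. Buffer was PBS pH 7.4 with 0.01% Tween-20. Incubations ran 30 min at room temperature, with 10 ug/mL donor/acceptor beads.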
Numbers stand for hits; . = inactive; ? = inconclusive; / = no result given; ! = repeats disagree; [ ] = dose if it differs, or a comment. Calls come from the whole dose curve; as a rule, active = well fitted curve in the direction sought with a large enough effect; inconclusive = small, poorly fitted or top-dose-only effect, or another doubt; inactive = no such curve, though single readings can be large; an effect the other way counts as inactive or inconclusive.

SMILES	G9a inh	Sfp inh	BAZ2B block	JMJD2A Tudor inh	HP1b chromo inh
COc1ccc(C)cc1NC1=NCCCS1	.	.	.	.	.
Cn1cc(P(=S)(c2ccccc2)c2ccccc2)c2ccccc21	/	/	/	.	/
COc1ccc2c3c([nH]c2c1)C(C)NCC3 (centres undefined)	.[12.7 µM]	.	?	50µM	.
Cc1ccc(-n2c(O)c(C=NCCCn3ccnc3)c(=O)[nH]c2=O)cc1	.	.	.	.	.
O=C1NC(=O)C(=Cc2ccccc2Oc2ccc(F)cc2)C(=O)N1	10µM	45µM	.	.	.
CN1[C@@H](CC(=O)c2ccccc2)CCC[C@@H]1C[C@@H](O)c1ccccc1	.[21.5 µM]	.	/	/	/
CCOc1ccc2[nH]c(=O)c(CN(CCO)C3(c4nnnn4C4CCCCC4)CCCCC3)cc2c1	.	.	.	.[11.4 µM]	.
C=C(C)CN1CC[C@@]23c4c5ccc(O)c4O[C@H]2c2[nH]c4ccccc4c2C[C@]3(O)[C@@H]1C5	/	.	/	/	/
CCCCCSc1cc(OC)c(CCN(C)C)cc1OC	.	.	45µM	?	?
N=C(N)c1c(O)n(C2CCCCC2)c(=O)n(C2CCCCC2)c1=O	.	.	.	.	.
C[C@@H](Cc1ccc(OCC(=O)O)cc1)NC[C@H](O)c1cccc(Cl)c1	/	.	/	/	/
CCOc1ccccc1N1C(=O)NC(=O)/C(=C/c2ccc3c4c(cccc24)CC3)C1=O	.[0.501 µM]	56µM	50µM	79µM	.
COc1ccccc1N1CCN(C2CCN(C(=O)c3cccs3)CC2)CC1	28µM	.	.	7.1µM	.
O=C1NC(=O)C(=CCc2ccccc2)C(=O)N1	/	/	/	.	.
NCCc1c[nH]c2ccc(C(N)=O)cc12	35µM!	.	.	.	.
Cc1ccc(C2=NOC(C)(c3nnc(-c4ccccc4)o3)C2)cc1 (centres undefined)	/	/	/	.	.
C=CCn1c(O)c(/C(CC)=N/NC(=S)Nc2ccccc2)c(=O)[nH]c1=O	/	22.4µM	.	.	.
Cc1ccc(CN2CC3CC(C2)c2cccc(=O)n2C3)cc1 (centres undefined)	.[12.7 µM]	.	.	.	.
Cc1nc(CCl)cc(=O)[nH]1	?	.	.	.	.
Nc1ccc2ccc3cccc[n+]3c2c1	35.5µM	.	.	.	.
O=C(NC(=S)N1C[C@H]2C[C@H](C1)c1cccc(=O)n1C2)c1ccc(Cl)cc1	?	.	.	?	.
CCCCCCN1CCN(c2ccc(Cl)cc2)CC1	?	.	44.7µM	?	?
COc1ccc(CNCCc2ccc(Cl)cc2)c(OC)c1OC	35µM	.	?	32µM	?
CCN(CC)C(=O)CN1CCN(c2ccccc2F)CC1	32µM	.	?	8.9µM	?
COc1cc(OC)cc(C(=O)NC(=S)N2C[C@H]3C[C@H](C2)c2cccc(=O)n2C3)c1	50.1µM	.	?	.	.
SMILES	G9a inh	Sfp inh	BAZ2B block	JMJD2A Tudor inh	HP1b chromo inh
CC1=CC(C)C(COC(N)=O)(COC(N)=O)C(C)C1 (centres undefined)	.	.	.	.	.
COc1cc2c(c(OC)c1OC)-c1ccc(O)c(=O)cc1[C@@H](NC(C)=O)CC2	/	.	/	56µM	.
O=C1NC(=O)C(=Cc2ccc(SC3CCCCC3)o2)C(=O)N1	11µM	28µM	45µM	?	50µM
COc1cc(C)cc(CN2CC=C(c3ccccc3)CC2)c1O	?	.	/	?	.
CCN1CCN(Cc2cc3c(cc2[N+](=O)[O-])OCO3)CC1	/	.	.	.	.
N=C1c2ccccc2CN1NC(=O)c1ccccc1	?	.	.	.	.
O=c1cccc2n1CC1CC2CN(Cc2c(Cl)cccc2Cl)C1 (centres undefined)	35.5µM	.	56.2µM	.	.
c1ccc(P(c2ccccc2)c2ccccn2)cc1	.	.	.	?	?
Cc1ccc(NP(=O)(c2ccccc2)c2nc3ccccc3s2)cc1 (centres undefined)	25µM	.	.	.	.
CN1C(=O)C(=Cc2sc(=O)n(-c3ccccc3)c2N2CCCCC2)C(=O)N(C)C1=O	50µM	.	?	.	.
COc1ccc(N2C(=O)NC(=O)/C(=C/c3ccc4c(c3)Cc3ccccc3-4)C2=O)cc1	3.5µM	56µM	35µM	/	/
CCN1C(=O)NC(=O)/C(=C\c2cn(CC(=O)N3CCCC3)c3ccccc23)C1=O	.	56µM	.	.	.
O=c1c2ccccc2nc(-c2ccccc2Cl)n1-c1ccc(O)cc1	.	.	.	.	.
CN1C(=O)C(=Cc2ccccc2Oc2ccc(Cl)c(F)c2)C(=O)N(C)C1=O	.	56µM	.	.	.
O=C(O)[C@@H]1C[C@H]1[C@@H](NP(=O)(c1ccccc1)c1ccccc1)c1ccccc1	.	.	.	.	.
COc1cc(OC)c(OC)cc1CNCCc1ccc(OC)c(OC)c1	?	.	?	3.2µM	?
COC(=O)C1=C(c2ccc(C(C)=O)cc2)C[C@@H]2CC[C@H]1N2C(=O)NC(C)C	.[2.33 µM]	/	.	.	.
O=C1NC(=O)C(=Cc2ccc(OCC(=O)N3CCOCC3)cc2)C(=O)N1	?	?	.	.	.
COc1ccc(OC)c(CNCCc2ccc(OC)c(OC)c2)c1	/	.	?	18µM	.
CCCCN1C(=O)/C(=C/c2ccc(N(C)C)cc2)C(=O)N(Cc2ccco2)C1=O	.[12.7 µM]	.	?	?	.
Cc1cccc(CN2CCN(c3ccc(Cl)cc3)CC2)c1	31.6µM	.	50.1µM	22.4µM	?
COc1cc(OC)c(OC)cc1CNCCc1cccc(F)c1	.	.	56µM	7.9µM	?
O=C1NC(=O)N(c2ccc3c(c2)OCO3)C(=O)/C1=C\c1ccc(N2CCCCC2)o1	.	.	.	.	.
CCC1CCCCN1CC(=O)c1ccc(OC(F)F)cc1 (centres undefined)	14µM	?	.	.	.
Cc1ccc(-n2nc(C)c3c2OC(N)=C(C#N)C3c2cccs2)cc1 (centres undefined)	35µM	.	35µM	.	.
O=C(COc1ccc(S(=O)(=O)N2CCCCC2)cc1)N1CCN(Cc2ccccc2)CC1	44.7µM	.	.	.	.
CCCCC(=O)N/N=C/c1c(O)n(-c2cccc3ccccc23)c(=O)[nH]c1=O	.	.	79µM	79µM	.
COc1ccc(C(C)=O)cc1CN1CC=C(c2ccccc2)CC1	13µM	.	50µM	45µM	79µM
COC(=O)C1=C(c2ccc(Cl)c(C(F)(F)F)c2)C[C@@H]2CC[C@H]1N2C(=O)NCc1cc(C)oc1C(F)(F)F	.[2.33 µM]	/	.	.	.
Fc1ccc(CN2CCN(c3ccc(Cl)cc3)CC2)cc1	.	.	.	.	.
